To fix the notation:
B1: VH:VL chains; a variant is named by its letters at X, in order (parent)
chain 1: QVQLVQSGAEVKKPGASVKVSCKASGYTFTDYXMHWVRQAPGQGLEWMGXVNPNXXXTTYNQKFEGRVTMTTDTSTSTAYMELRSLRSDDTAVYYCARXNXLDXWGQGTTVTVSS
chain 2: DIQMTQSPSSLSASVGDRVTITCSVSSSVSSIYLHWYQQKPGKAPKLLIYSTSNLASGVPSRFSGSGSGTDFTLTISSLQPEDFATYYCQVYSGYPLTFGGGTKVEIK

This is one part of the list. The hit rate among all sequences tested is not known here.

The variants in this assay derive from B1. Briefly: yeast display scFab, FACS + sequencing. The conditions noted are these: with MET. The gist of the method:
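For FACS, yeast displaying a heavy-chain CDR mutant scFab library were labelled with 1 nM HGFR-Fc and anti-Myc (PBSB, 1% milk, 3 h, room temperature), and the top 50% antigen-positive cells were gated. Input and round-3 sorted populations were deep sequenced in two replicates. The binding call was positive for sequences occurring in both antigen-positive samples and negative for sequences occurring only in input.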
Take SGAGDYSD: the antigen binding call is “no binding”.
Regarding VTGGDSSA, the antigen binding call is “no binding”.
The same measure for VAEKGFGA: “no binding”; for VRAGGFGA: “binds”.
The same measure for VRAGDSSA: “binds”.
For the variant VEAGDSSA, the antigen binding call was “no binding”.
With VRGTGFGA the entry was “no binding”.
For VKTGGDVF, the antigen binding call is “no binding”.
Take YRGAGAAA: the antigen binding call is on record as “binds”.
In the case of VAGAGAGA, the antigen binding call is “no binding”.
For the variant YRGAGAGA, the antigen binding call is on record as “binds”.
With YRGASAAA the entry was “binds”; with YRGAGYAA, “no binding”; with AGGGNDVV, “no binding”.
As to FKKGSSLD, the antigen binding call was “binds”.
As to FKARDSGD, the antigen binding call is reported as “no binding”.
With FKRGSSLD, the antigen binding call is on record as “binds”.
For the variant FEERNSLD, the antigen binding call is recorded as “no binding”.
For FKKGSSGV, the antigen binding call is “binds”.
With FKRRSSGD, the antigen binding call was “binds”.
Consider FKEGNSLD, for which the antigen binding call is “no binding”.
FKRRSFGS: the antigen binding call is “no binding”.
Take SEGADAGD: the antigen binding call is on record as “no binding”.
In the case of SEGGDAWV, the antigen binding call is reported as “no binding”.
As to FKKGSSWD, the antigen binding call is listed as “binds”.
Regarding FKKGSSGD, the antigen binding call is “binds”.
FKKGSVGD: the antigen binding call was “no binding”.
The same measure for FKKEGYGD: “no binding”; for VGGGNDLA chain 1 R87K: “no binding”.
Turning to FRAGGAWS, the antigen binding call is listed as “binds”.
For FRAGSAWS, the antigen binding call is recorded as “binds”.
The same measure for DAAKNDAV: “no binding”; for DGGKNDGV: “no binding”.
The same measure for VEGGADVF: “no binding”; for DTGGGDLA: “no binding”.
Regarding VRRGSSVS, the antigen binding call was “binds”.
Turning to VEEEGSVS, the antigen binding call is listed as “no binding”.
On to YARAGSVS, for which the antigen binding call is recorded as “no binding”.
For the variant YRRGSSVS, the antigen binding call is given as “binds”.
For YRRGGSVS, the antigen binding call is reported as “binds”.
Regarding YKRGSSVS, the antigen binding call is on record as “binds”.
On to DTGTGDGV, for which the antigen binding call is recorded as “no binding”.
On to YRRGGAVS, for which the antigen binding call is “binds”.
As for DTKAAAVV, the antigen binding call is given as “no binding”.
As for SRAGDYLV, the antigen binding call was “no binding”.
In the case of DRAGDYLV, the antigen binding call is given as “binds”.
With VRAGDYLV the entry was “no binding”.
Take DRRGDSLV: the antigen binding call is on record as “no binding”.
On to DRAGDDWV, for which the antigen binding call was “no binding”.
For the variant FRAGDYLV, the antigen binding call is reported as “binds”.
With DRAGDSLV, the antigen binding call is listed as “binds”.
The same measure for ARAGDYLV: “no binding”.
DRAGDYLY: the antigen binding call is recorded as “no binding”.
Turning to SAREGDWV, the antigen binding call is recorded as “no binding”.
Take SAARDAVA: the antigen binding call is listed as “no binding”.
Consider FAGGGDVY, for which the antigen binding call is “no binding”.
As for VRTEDDVF, the antigen binding call is “no binding”.
For the variant FKGKSSSD, the antigen binding call is on record as “no binding”.
For the variant FRGRGAWD, the antigen binding call is “binds”.
FRGGASSD: the antigen binding call is “binds”.
For the variant FRGRGASV, the antigen binding call is “binds”.
In the case of FRGRGFSV, the antigen binding call is “no binding”.
Consider FKGTDSSD, for which the antigen binding call is given as “no binding”.
For the variant FRGRGSSD, the antigen binding call is “binds”.
As to DAKEGDVV, the antigen binding call was “no binding”.
The same measure for VEGGGAGV: “no binding”; for DAGGADGV: “no binding”; for FRGRGASD: “binds”.
The same measure for FAGRGYSD: “no binding”; for FRKGDASD: “no binding”; for DGGKNAVA: “no binding”.
The same measure for VAGTGASD: “no binding”; for FRTRSSLA: “binds”.
FRGRSSLA: the antigen binding call is “binds”.
For VEGEDAGA, the antigen binding call was “no binding”.
On to FRRGSSGA, for which the antigen binding call was “binds”.
With YRRGSSGA, the antigen binding call is recorded as “binds”.
YTRGGSGA: the antigen binding call is given as “no binding”.
Regarding YRRGGSGA, the antigen binding call is reported as “binds”.
Regarding DAKEGSSA, the antigen binding call was “no binding”.
Regarding DGGKNDVV, the antigen binding call is “no binding”.
Regarding VEGTSAGD, the antigen binding call is given as “no binding”.
As to FRGRDYAA, the antigen binding call was “no binding”.
On to FRTRGAAA, for which the antigen binding call is recorded as “binds”.
In the case of FRTRGVGA, the antigen binding call is given as “no binding”.
On to YRTRGAGA, for which the antigen binding call is recorded as “binds”.
In the case of VRTRGDGA, the antigen binding call is given as “no binding”.
Regarding FTTRGAVA, the antigen binding call was “no binding”.
On to YRTRSAAA, for which the antigen binding call is on record as “binds”.
With YTTRGAGA, the antigen binding call is on record as “no binding”.
For FRTRDAAA, the antigen binding call is listed as “binds”.
For the variant SEARSDAS, the antigen binding call is listed as “no binding”.
On to DKEGGDVD, for which the antigen binding call is on record as “no binding”.
For the variant DATGGDGS, the antigen binding call is recorded as “no binding”.
The same measure for SKGRSDAV: “no binding”; for SETGNVWF: “no binding”.
For the variant YRTRGAWA, the antigen binding call was “binds”.
Take YATRGAAA: the antigen binding call is on record as “no binding”.
Consider VRTRGYLA, for which the antigen binding call is reported as “no binding”.
Consider YRTRGAAA, for which the antigen binding call is on record as “binds”.
Regarding YRTRGALA, the antigen binding call is “binds”.
As for VTGTGAVY, the antigen binding call is reported as “no binding”.
Turning to DGRGNSGD, the antigen binding call is reported as “no binding”.
On to YKRRNSGD, for which the antigen binding call was “no binding”.
The same measure for YEGTGSGD: “no binding”; for YGRGNSGD: “binds”; for YKRGGSGD: “binds”.
Take YKRGSSGD: the antigen binding call was “binds”.
The same measure for VGRGNSGD: “no binding”.
For STGGGDGV, the antigen binding call is listed as “no binding”.
The same measure for STAGSASD: “no binding”.
YRRGGSLS: the antigen binding call is given as “binds”.
As to DARGGSLS, the antigen binding call is listed as “no binding”.
Regarding YEGTGSLS, the antigen binding call is reported as “no binding”.
Take YRRGSSLS: the antigen binding call is “binds”.
With YRRGSALS the entry was “binds”.
Take VKGASDGA: the antigen binding call is “no binding”.
As for YKRGSFGA, the antigen binding call is reported as “no binding”.
VTRGASGA: the antigen binding call was “no binding”.
For the variant YKEKGDGA, the antigen binding call is “no binding”.
YKRGSDGA: the antigen binding call is “binds”.
With VKRGSSGA the entry was “binds”.
As to VTRGDSGA, the antigen binding call is given as “no binding”.
Turning to YKRGSSGA, the antigen binding call is listed as “binds”.
For the variant DAGGGSSD, the antigen binding call is “no binding”.
In the case of SETTDAGV, the antigen binding call is “no binding”.
As to STKRSFWA, the antigen binding call is listed as “no binding”.
As for YKGKDSVD, the antigen binding call was “no binding”.
Consider YRGTGSVD, for which the antigen binding call is on record as “binds”.
Turning to VTGTGSVD, the antigen binding call is “no binding”.
As to YRGEASVD, the antigen binding call is reported as “binds”.
With DTGTGSVD the entry was “no binding”; with YRGESAVD, “binds”; with YRGKDSVD, “binds”.
In the case of DAEKDSGA, the antigen binding call is given as “no binding”.
Take VTKESAAV: the antigen binding call is on record as “no binding”.
In the case of YRGGTSVD, the antigen binding call is on record as “binds”.
On to YRGKSSVD, for which the antigen binding call is “binds”.
On to YGGKNSVD, for which the antigen binding call is “no binding”.
Take DEGGTSVD: the antigen binding call is on record as “no binding”.
With YRTKAAVD the entry was “binds”; with YRGKASVD, “binds”; with VTGTSDVA, “no binding”.
VTGGDDWF: the antigen binding call was “no binding”.
DREGDYLY: the antigen binding call is listed as “no binding”.
On to YTGGDSVA, for which the antigen binding call was “no binding”.
As for YRGKAAVD, the antigen binding call is listed as “binds”.
On to VTGGDSVD, for which the antigen binding call was “no binding”.
With YTGGDSVD the entry was “binds”; with YAGAAAVD, “no binding”.
In the case of DAGTDAGD, the antigen binding call is recorded as “no binding”.
With YRTGDSAA, the antigen binding call is “binds”.
On to YRTGDSSA, for which the antigen binding call is recorded as “binds”.
The same measure for DRAGDDLA: “no binding”; for YRAGDSSA: “binds”.
As to DRAGDSSA, the antigen binding call is reported as “no binding”.
The same measure for SAAGGAAD chain 1 L45S: “no binding”; for DTREGDVY: “no binding”; for VKERGDGV: “no binding”.
Regarding FARENFLA chain 1 V51A, the antigen binding call is on record as “no binding”.
For the variant VAKADDWF, the antigen binding call is “no binding”.
Take YRTRAAWD: the antigen binding call is “binds”.
YRTRSAGD: the antigen binding call is recorded as “binds”.
On to YRGRSAWD, for which the antigen binding call was “binds”.
Regarding YRTRSAWD, the antigen binding call was “binds”.
With YAGRAAWD the entry was “no binding”; with YGTRSAAD, “no binding”; with SEEEGDWV, “no binding”.
As to AKEADDVA, the antigen binding call is “no binding”.
Consider YTGTSDLV, for which the antigen binding call was “no binding”.
As to VTTKSDSV, the antigen binding call is reported as “no binding”.
For the variant VTTRADVA, the antigen binding call is recorded as “no binding”.
As to VEKEGAGD, the antigen binding call is “no binding”.
Regarding VEEEGAGD, the antigen binding call is given as “no binding”.
Take FRRRGSGD: the antigen binding call is “binds”.
Turning to VRRRGSGD, the antigen binding call is reported as “binds”.
Take VRRRGAGD: the antigen binding call is reported as “binds”.
On to VGGGGDGS, for which the antigen binding call is listed as “no binding”.
Turning to DTTGGDGV, the antigen binding call was “no binding”.
For the variant SEKKSAGA, the antigen binding call is on record as “no binding”.
YGARGAAF: the antigen binding call is listed as “no binding”.
The same measure for YRGKGAAF: “binds”.
With YRGGGAAF the entry was “binds”; with YRAGGAAF, “binds”.
For the variant YEGGGDWF, the antigen binding call is reported as “no binding”.
On to VKGKGAAF, for which the antigen binding call is reported as “no binding”.
Consider YRGGDAAF, for which the antigen binding call was “binds”.
Turning to FAGGGDAV, the antigen binding call was “no binding”.
As to VRAGGDAV, the antigen binding call is given as “binds”.
As for VRGGGDAA, the antigen binding call is reported as “no binding”.
Take VRTKADAV: the antigen binding call is “no binding”.
VRAGGDAA: the antigen binding call is reported as “binds”.
For VRERGDAA, the antigen binding call was “no binding”.
For VRAGDDAV, the antigen binding call is “no binding”.
Turning to YRRGDAAF, the antigen binding call is reported as “binds”.
For YRRESAGF, the antigen binding call is recorded as “binds”.
Consider DRRGDDVF, for which the antigen binding call was “no binding”.
In the case of YRKGGAWF, the antigen binding call is “binds”.
With YRRGGAGF the entry was “binds”; with VAEKDDGS, “no binding”; with SGGTGDVF, “no binding”.
Regarding FTGEADAS, the antigen binding call is recorded as “no binding”.
The same measure for AARADSWV: “no binding”; for YRRGSAGF: “binds”.
In the case of ARRGGSGF, the antigen binding call is given as “no binding”.
On to YRRGDAGF, for which the antigen binding call is “binds”.
Consider YRRGSSGF, for which the antigen binding call was “binds”.
As for YRKGGAGF, the antigen binding call is listed as “binds”.
With YAGGDDGA, the antigen binding call is reported as “no binding”.
For SETTDSSA, the antigen binding call is listed as “no binding”.
Consider DAGGGYGV, for which the antigen binding call is on record as “no binding”.

Source of the values: the emibetuzumab library of Makowski et al. (2022).
